Results from ChEMBL document CHEMBL1157539, “Thousands of chemical starting points for antimalarial lead identification” (Nature, 2010).

What was measured:
Assay type in all cases: functional
Plasmodium falciparum [1] = assay: GSK_TCMDC: Inhibition of Plasmodium falciparum 3D7 in whole red blood cells, using parasite LDH activity as an index of growth. Test compounds present at 2uM
Plasmodium falciparum [2] = assay: GSK_TCMDC: Inhibition of Plasmodium falciparum Dd2 in whole red blood cells, using parasite LDH activity as an index of growth. Test compounds present at 2uM
HepG2 = assay: GSK_TCMDC: Percent inhibition of human HepG2 cell line. Test compounds present at 10uM.

Row | Structure (SMILES) | Inhibition (Plasmodium falciparum [1]) | Inhibition (Plasmodium falciparum [2]) | Inhibition (HepG2)
1 | CCOc1ccc(N(CC)S(=O)(=O)c2cc(Br)cc3c2N(C(=O)C2CC2)CC3)cc1 | 99% | 97% | 0%
2 | COc1cc2ccccc2c(OC)c1CNCCCCCCNCc1c(OC)cc2ccccc2c1OC.CS(=O)(=O)O | 93% | 91% | 100%
3 | CC1CCN(CCCNc2ccc(C(=O)Nc3ccc(C(F)(F)F)cc3)cc2[N+](=O)[O-])CC1 | 100% | 100% | 62%
4 | O=[N+]([O-])c1ccc(C=NNc2nc3ccccc3[nH]2)cc1 | 100% | 98% | 11%
5 | Br.CC1(C)NC(N)=NC(=N)N1OCCCc1cccc(C(F)(F)F)c1 | 95% | 95% | 62%
6 | CN(CCN)Cc1cccc(-c2cccc(-c3nc4cc(C(F)(F)F)ccc4[nH]3)c2)c1.O=C(O)C(F)(F)F | 99% | 98% | 22%
7 | Cc1cccc(C=NN=c2cc(C)[nH]c3ccc(F)cc23)n1 | 95% | 45% | 1%
8 | O=C(/C=C/c1ccc(Cl)c(Cl)c1)NCCCCCN1CCC(NC(=O)Nc2ccccc2Cl)CC1 | 100% | 23% | 56%
9 | CCN(CC)S(=O)(=O)c1ccc(C(C)NC(=O)c2ccccc2COc2ccccc2)cc1 (centres undefined) | 100% | 89% | 0%
10 | COc1cc(CCNC(=N)/C=C/c2ccc(Cl)cc2)ccc1Cl.Cl | 100% | 16% | 68%
11 | CCOC(=O)c1ccc(NC(=O)Nc2ccc(-c3cccc(-c4nc5cccc(C)c5[nH]4)c3)cc2)cc1 | 100% | 100% | 91%
12 | CCN(CCCN1CCCCC1)c1cc(C)nc(Nc2ccc(C)cc2Br)n1.O=C(O)C(F)(F)F | 95% | 27% | 49%
13 | Cc1cc(C2CCN(CCCCNC(=O)c3ccc(NC(=O)c4ccc(Cl)cc4)cc3)CC2)c(C)cc1OCCN(C)C | 100% | 77% | 18%
14 | O=C(O)C(F)(F)F.OC1(c2ccccc2)CCN(Cc2cccc(-c3c[nH]c4nc(NC5CCCC5)ncc34)c2)C1 (centres undefined) | 92% | 31% | 42%
15 | CC(C)(C)CCN1CCC(CNC(=O)c2cc(-c3cccc(Cl)c3)cs2)C1.O=C(O)C(F)(F)F (centres undefined) | 99% | 13% | 50%
16 | COc1ccc2nccc(N3CCC(CCNCc4ccc5c(n4)NC(=O)CO5)CC3)c2n1.Cl | 100% | 72% | 19%
17 | CCOC(=O)N/N=C/[C@H](CCc1ccccc1)NC(=O)[C@H](CC(C)C)NC(=O)c1cc2cccc(OC)c2o1 | 84% | 58% | 3%
18 | COc1cc2nc(NCCCOC(C)C)n3nc(-c4ccccc4)nc3c2cc1OC | 94% | 97% | 0%
19 | O=C(Nc1cccc(F)c1)c1ccc(C(=O)NC2CCN(CC3CCCCC3)CC2)cc1.O=C(O)C(F)(F)F | 96% | 16% | 22%
20 | CC(C)NCc1ccc(-c2ccc(NC(=O)c3ccc(Cl)cc3)cc2)cc1.O=C(O)C(F)(F)F | 90% | 8% | 60%
21 | Cc1cc(NC(=O)NCCN2CCC(NS(=O)(=O)c3ccc(C(F)(F)F)cc3)C2)c2ccccc2n1.O=C(O)C(F)(F)F (centres undefined) | 96% | 39% | 15%
22 | O=C(Nc1ccc(F)c([N+](=O)[O-])c1)Nc1cc(C(F)(F)F)ccc1Cl | 100% | 86% | 5%
23 | O=C(/C=C/C=C/c1ccccc1)NCCCCCN1CCC(c2c[nH]c3ccccc23)CC1 | 85% | 7% | 28%
24 | CCCCN(C)CC#Cc1ccc(-c2ccc3[nH]c(C)c(Br)c(=O)c3c2)cn1 | 98% | 93% | 3%
25 | O=[N+]([O-])c1ccc2nc(Nc3ccc(Cl)c(Cl)c3)c(Nc3ccc(Cl)c(Cl)c3)nc2c1 | 100% | 99% | 1%
26 | COc1ccccc1/C=C/C(=O)NCCC1CCN(CCCCCNC(=O)/C=C/c2ccc(Cl)c(Cl)c2)CC1 | 94% | 0% | 34%
27 | Cc1cccc(Cn2c(C(N)=O)nn(-c3ccc([N+](=O)[O-])cc3C#N)c2=S)c1 | 100% | 48% | 1%
28 | Cc1cccc2nc(-c3ccc(-c4ccc(CNCC(C)C)cc4)cc3)[nH]c12.O=C(O)C(F)(F)F | 100% | 90% | 14%
